cytoskel mod: modifiers of F-actin cytoskeleton organization, primary screen, imaging, HUVEC, phalloidin staining, high-content imaging; HUVEC TNFa F-actin phalloidin imaging; inhibition, % at 2 µM; 91,000 tested, 0.18% active; AID 836, 2007;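 active = inhibition above the batch mean plus 3 SD and confirmed as a hit by visual image inspection, cut at about 30% in these data, passing the limit was not always enough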
E-sel TNF inh: E-selectin induction blockers in HUVEC – imaging, immunofluorescence, high content, primary screen | AID 1246, 2008 | HUVEC TNFa-induced E-selectin immunofluorescence | 120,000 tested, 0.71% active | inhibition, % at 2 µM;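 active = inhibition above the batch mean plus 3 SD, and confirmed as a hit on visual image review, cut at about 43% in these data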;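 also: 0% = TNF-stimulated DMSO wells and 100% = unstimulated control wells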
HUVEC tox TNFa: cytotoxicity in TNFa-stimulated HUVEC, primary screen, cytotoxicity control for VCAM1 expression modulator project, imaging, Hoechst nuclei count; HUVEC TNFalpha-stimulated, Hoechst cell count; cell count reduction, % at 2 µM; 93,000 tested, 0.17% active;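 active = cell count reduction exceeding the screen mean by over 5 SD, scaled to untreated wells per plate, cut at about 78% in these data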;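 also: cells counted after 24 h of TNF alpha exposure following the 1 h pretreatment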
VCAM1 TNFa inh: inhibitors of TNFa-induced VCAM1 expression, primary screen, imaging, HUVEC, TNFa stimulus, immunofluorescence | 95,000 tested, 0.48% active | inhibition, % at 2 µM | HUVEC TNFa-induced VCAM-1 immunofluorescence, high-content imaging;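 active = inhibition above the batch mean plus 3 SD, with images confirmed as a hit by eye, cut at about 37% in these data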;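 also: 0% = TNF-stimulated DMSO wells and 100% = unstimulated control wells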
An asterisk follows results filed as active; ? = inconclusive; nt = not tested or not shown. A selection: hits, their analogues and other compounds. The true share with any hit is near 1.1%.

SMILES | cytoskel mod | E-sel TNF inh | HUVEC tox TNFa | VCAM1 TNFa inh
CCOC(=O)c1c(NC(=O)CCN2C(=O)c3cccc([N+](=O)[O-])c3C2=O)sc(C(=O)OC(C)C)c1C | nt | 17.2 | nt | nt
COc1ccc(CN2CC(C(=O)NCCC3=CCCCC3)CC2=O)cc1 (stereo not given) | -18.8 | -3.3 | -31.5 | 6.2
O=C1CC(c2ccccc2)n2nc(NC(=O)C3CCCO3)nc2N1 (stereo not given) | nt | 45.2* | -10.7 | 11.0
CCN(CC)CC(=O)Nc1sc(C)c(C)c1C(=O)c1ccc(C)cc1 | nt | 3.6 | nt | nt
O=[N+]([O-])c1ccc(Cl)cc1Sc1nc2ccccc2o1 | 23.3 | 19.5 | 1.9 | 8.7
CC(C)(CO)NCC(O)Cn1cc(C=O)c2ccccc21 (stereo not given) | nt | 90.0* | nt | nt
Clc1ccc(-c2nnc3sc(-c4ccc(Br)o4)nn23)cc1 | -5.3 | 12.7 | -10.9 | 1.3
CCC(C)NS(=O)(=O)c1ccc(OC)c(Cl)c1Cl (stereo not given) | -3.6 | 31.9 | -1.2 | -1.1
CCn1c(SCC(=O)NC(C)c2ccccc2)nc2ccccc21 (stereo not given) | -8.5 | -26.7 | 28.5 | 62.7*
CCc1ccccc1NC(=O)CSc1nc2n[nH]c(C)c2c(=N)n1-c1cccc(OC)c1 | 3.5 | 54.0* | -13.5 | 8.8
O=S1(=O)CCN=C2SC3=C(CCCC3)N21 | 41.8 | 29.7 | -23.5 | 11.8
C=CCNC(=O)c1ccccc1NC(=O)C1COc2ccccc2O1 (stereo not given) | nt | 5.0 | nt | nt
COC(=O)c1ccccc1NC(=O)c1ccco1 | 0.1 | -7.6 | -11.3 | 0.0
O=c1cc(CSc2ccccn2)c2ccccc2[nH]1 | 16.3 | 3.5 | -44.4 | 11.9
O=C(O)C1CCC(N2C(=O)C3CCCCC3C2=O)CC1 (stereo not given) | -48.8 | -11.7 | 57.3 | 78.0*
Cc1cc(NC(=O)CSCc2nc(-c3cccc(F)c3)oc2C)no1 | -5.8 | nt | -0.4 | -9.0
CCC1Sc2ccccc2N(CC(=O)NCCC2=CCCCC2)C1=O (stereo not given) | 3.5 | -15.8 | -22.7 | 5.5
CCNC(=S)N1CCN(c2ccc([N+](=O)[O-])cc2)CC1 | -10.8 | -39.3 | -5.5 | 0.6
CN(C)S(=O)(=O)c1cccc(C(=O)N2CCN(Cc3ccccc3)CC2)c1 | -10.7 | 2.5 | -4.9 | 5.4
CCn1c(=O)cc(OCC(=O)NCc2ccco2)c2ccccc21 | -58.5 | nt | 90.0* | ?
Cc1cccc(N(CC(=O)N/N=C/c2ccc(OCC(=O)NCc3ccco3)cc2)S(C)(=O)=O)c1C | -0.2 | -2.6 | 44.0 | 78.4*
COc1ccccc1-n1cnc2cc(NCc3ccco3)ccc21 | -29.1 | -16.9 | 18.8 | 39.8*
C/C(=N\Nc1nc2c(s1)CCCC2)c1ccccc1 | -18.3 | 26.1 | 13.4 | 61.6*
COCCCNC(=O)c1cn(C)c(=O)c2cc(OC)c(OC)cc12 | -24.9 | nt | 100.0* | ?
COc1ccc(C(=O)OCCNC(=O)c2c(Cl)nc3ccccn23)cc1 | -13.8 | 60.3* | 9.3 | -25.1
SMILES | cytoskel mod | E-sel TNF inh | HUVEC tox TNFa | VCAM1 TNFa inh
COCCCNC(CC(=O)Nc1ccccc1C(=O)OC)C(=O)O (stereo not given) | 2.0 | 59.8* | 7.0 | -11.3
Cc1cc(NCc2ccco2)n2ncnc2n1 | nt | 6.7 | nt | nt
Cc1cc(C)cc(CSCC(=O)N/N=C/c2ccc(OCC(=O)NCc3ccco3)cc2)c1 | 11.5 | 48.3 | 8.8 | 0.0
Cc1cccc(OCCN2CSC(=S)N(C)C2)c1 | 4.0 | nt | 13.9 | 42.7*
Cc1ccc(NC(=O)CSc2nnc(-c3ccncc3)n2C)cc1S(=O)(=O)N1CCOCC1 | nt | -4.5 | nt | nt
CCOC(=O)c1csc(NC(=O)c2ccc(C#N)cc2)n1 | nt | -28.1 | nt | nt
Cc1c(CCO)c(=O)n(-c2ccccc2)n1S(=O)(=O)c1ccc(Cl)cc1 | 31.2* | 8.3 | -43.1 | 12.8
N#Cc1c(Cl)c(Cl)c2nnc(-c3ccc(Br)cc3)n2c1Cl | -4.3 | -22.3 | -12.3 | 22.8
COc1ccc(CC(=O)NC2CC(C)(C)NC(C)(C)C2)cc1 | -0.5 | -0.4 | -7.3 | -6.8
Cc1ccc(S(=O)(=O)N2CCCOC2CNC(=O)C(=O)NC2CCCCC2)cc1 (stereo not given) | nt | 9.1 | nt | nt
C=CC[n+]1c(-c2ccc(OCC)cc2)csc1NNC(=O)Nc1ccccc1 | -0.1 | 5.4 | -14.3 | -18.5
CC(C)CCN1CC(C(=O)NCCC2=CCCCC2)CC1=O (stereo not given) | 67.9* | -10.0 | -17.6 | -4.9
O=C(CCC1CCCN(C(=O)CCN2CCCCC2=O)C1)NCc1ccccc1F (stereo not given) | nt | -24.4 | nt | nt
Cc1oc(-c2ccc(Cl)cc2)cc1-c1nn2c(-c3ccoc3C)nnc2s1 | 0.1 | -18.1 | nt | 53.7*
O=C(Nc1ccc(Cl)cc1)c1cc2nc(-c3ccco3)cc(C(F)(F)F)n2n1 | -11.5 | 78.4* | -27.1 | 5.5
CS(=O)(=O)N1CC(C(=O)NC2CCCC2)Oc2ccc(Cl)cc21 (stereo not given) | 1.8 | 22.2 | -12.1 | -1.9
CC(OC(=O)CCN1C(=O)c2cccc([N+](=O)[O-])c2C1=O)C(=O)Nc1cc(Cl)cc(Cl)c1 (stereo not given) | nt | 95.0* | nt | nt

Compound activity: PubChem BioAssay, Columbia University Molecular Screening Center
